# Experimental data from the supplement of paper PMC12645437, “Orthogonal IMiD-Degron Pairs Induce Selective Protein Degradation in Cells” (ACS Chemical Biology, 2025).
# The full ranking holds about 8,300 sequences; the median of “log2 fold change of degron read counts, EGFP-low vs EGFP+ sorted cells (limma voom), compound-induced degradation” is about -1.1, and the highest 2% start at about 3.2. Only a selection was taken, and the highest values are over-represented in it overall.
# T1: CRBN, Q96SW2
# T1 chain: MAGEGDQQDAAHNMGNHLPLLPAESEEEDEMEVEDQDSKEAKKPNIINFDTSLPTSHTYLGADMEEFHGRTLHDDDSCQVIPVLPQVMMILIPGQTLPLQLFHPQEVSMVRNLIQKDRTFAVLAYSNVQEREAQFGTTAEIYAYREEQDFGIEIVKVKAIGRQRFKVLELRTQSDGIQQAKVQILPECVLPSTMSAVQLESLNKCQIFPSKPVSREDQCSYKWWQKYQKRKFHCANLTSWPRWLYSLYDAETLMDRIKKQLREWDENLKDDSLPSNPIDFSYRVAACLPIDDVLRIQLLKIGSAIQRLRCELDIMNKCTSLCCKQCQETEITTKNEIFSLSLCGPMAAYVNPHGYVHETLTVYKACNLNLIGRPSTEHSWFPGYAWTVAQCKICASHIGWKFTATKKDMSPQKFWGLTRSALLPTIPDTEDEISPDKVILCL
# Molecular target: T1, CRBN, Q96SW2
# Assay: log2 fold change of degron read counts, EGFP-low vs EGFP+ sorted cells (limma voom), compound-induced degradation; higher = more compound-induced degradation of the degron-EGFP fusion; degrons are variants of IKZF1/3 zinc finger 2; compound dose not given here
# Conditions: Jurkat, 18 h
# Description: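 Pooled library of 8380 IKZF3 ZF2 degron mutants (positions 146-167 varied within the IKZF3 130-189 degron; only the varied core is printed, flanks not printed) fused to EGFP with IRES-mCherry, lentivirally expressed in Jurkat cells. mCherry+ cells were treated with one IMiD compound for 18 h (dose not stated) and FACS-sorted into EGFP-low and EGFP+ populations. Degron sequences were counted by NGS, and log2FC (EGFP-low vs EGFP+) was estimated by limma voom over 3 biological replicates.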
# [1] = compound: compound 19 (5-tert-butyl-thalidomide)
# [2] = compound: compound 22 (5-morpholino-thalidomide)
# [3] = compound: compound 33 (diphenyl IMiD analogue)
# 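Further: pooled lentiviral library of zinc finger degron-EGFP fusions in mCherry-positive Jurkat cells, FACS-sorted after compound exposure, with degron abundance counted by next-generation sequencing.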
Sequence,log2 fold change of degron read counts [1],log2 fold change of degron read counts [2],log2 fold change of degron read counts [3],log2 fold change of degron read counts (compound: thalidomide)
"FECNICGAHFTQKGNLLRHIKL [46F_47E_49N_50I_52G_53A_54H_55F_67L_, Q9UKT9]",-1.95,-2.29,0.157,0.612
"FMCEICGAQFTQKGNLLRHIKL [46F_47M_49E_50I_52G_53A_54Q_55F_67L_, Q9UKT9]",0.486,0.824,2.7,1.97
"FWCEICGAQFTQKGNLLRHIKL [46F_47W_49E_50I_52G_53A_54Q_55F_67L_, Q9UKT9]",3.54,3.93,2.7,2.04
"FHCEICGAQFTQKGNLLRHIKL [46F_47H_49E_50I_52G_53A_54Q_55F_67L_, Q9UKT9]",2.66,2.64,2,0.968
"FTCEICGAQFTQKGNLLRHIKL [46F_47T_49E_50I_52G_53A_54Q_55F_67L_, Q9UKT9]",0.557,1.85,2.25,2.92
"FDCEICGAQFTQKGNLLRHIKL [46F_47D_49E_50I_52G_53A_54Q_55F_67L_, Q9UKT9]",2.04,0.951,-0.0023,1.29
"FQCEICGAQFTQKGNLLRHIKL [46F_47Q_49E_50I_52G_53A_54Q_55F_67L_, Q9UKT9]",0.962,2.24,2.41,3.56
"FECEICGAQFTQKGNLLRHIKL [46F_47E_49E_50I_52G_53A_54Q_55F_67L_, Q9UKT9]",-0.353,-0.866,1.45,2.5
"FRCEICGAQFTQKGNLLRHIKL [46F_47R_49E_50I_52G_53A_54Q_55F_67L_, Q9UKT9]",0.162,0.149,1.38,1.94
"FICEICGAQFTQKGNLLRHIKL [46F_47I_49E_50I_52G_53A_54Q_55F_67L_, Q9UKT9]",0.506,2.86,3.06,3.16
"FLCEICGAQFTQKGNLLRHIKL [46F_47L_49E_50I_52G_53A_54Q_55F_67L_, Q9UKT9]",1.29,-0.49,1.79,2.07
"FFCEICGAQFTQKGNLLRHIKL [46F_47F_49E_50I_52G_53A_54Q_55F_67L_, Q9UKT9]",3.67,3.67,2.56,1.93
"FYCEICGAQFTQKGNLLRHIKL [46F_47Y_49E_50I_52G_53A_54Q_55F_67L_, Q9UKT9]",3.6,3.55,3.13,2.12
"FNCPICGAEFTQKGNLLRHIKL [46F_47N_49P_50I_52G_53A_54E_55F_67L_, Q9UKT9]",1.92,0.348,0.475,0.897
"FECDICGARFTQKGNLLRHIKL [46F_47E_49D_50I_52G_53A_54R_55F_67L_, Q9UKT9]",-0.106,-1.6,-0.318,1.69
"FRCPICGHKFTQKGNLLRHIKL [46F_47R_49P_50I_52G_53H_54K_55F_67L_, Q9UKT9]",-2.46,-2.78,-1.61,-1.55

Sequence,log2 fold change of degron read counts [1],log2 fold change of degron read counts [2],log2 fold change of degron read counts [3],log2 fold change of degron read counts (compound: thalidomide)
"FSCNQCGRMFTQKGNLLRHIKL [46F_47S_49N_50Q_52G_53R_54M_55F_67L_, Q9UKT9]",-2.45,-3.15,-2.32,-2.79
"FHCNQCGHKFTQKGNLLRHIKL [46F_47H_49N_50Q_52G_53H_54K_55F_67L_, Q9UKT9]",-2.56,-3.05,-2.84,-2.45
"FDCPICGRRFTQKGNLLRHIKL [46F_47D_49P_50I_52G_53R_54R_55F_67L_, Q9UKT9]",2.15,0.908,1.08,2.66
"LCCNQCGFHCTQKGNLLRHIKL [46L_47C_49N_50Q_52G_53F_54H_55C_67L_, Q9UKT9]",-2.15,-2.61,-1.7,-1.96
"FDCSVCGHPFTQKGNLLRHIKL [46F_47D_49S_50V_52G_53H_54P_55F_67L_, Q9UKT9]",-1.84,-2.36,-2.33,-1.9
"FKCDVCGAYFTQKGNLLRHIKL [46F_47K_49D_50V_52G_53A_54Y_55F_67L_, Q9UKT9]",-2.99,-3.36,-3.07,-2.83
"FECDVCGADFTQKGNLLRHIKL [46F_47E_49D_50V_52G_53A_54D_55F_67L_, Q9UKT9]",-3.21,-3.19,-1.99,-2.31
"FWCPICGRPFTQKGNLLRHIKL [46F_47W_49P_50I_52G_53R_54P_55F_67L_, Q9UKT9]",2.01,0.778,1.24,-0.187
"FWCPQCGAKFTQKGNLLRHIKL [46F_47W_49P_50Q_52G_53A_54K_55F_67L_, Q9UKT9]",1.29,2.33,-0.101,-0.258
"FCCEICGAQFTQKGNLLRHIKL [46F_47C_49E_50I_52G_53A_54Q_55F_67L_, Q9UKT9]",3.18,2.58,2.74,2.27
"FGCEICGAQFTQKGNLLRHIKL [46F_47G_49E_50I_52G_53A_54Q_55F_67L_, Q9UKT9]",3.48,2.64,1.18,1.14
"FACEICGAQFTQKGNLLRHIKL [46F_47A_49E_50I_52G_53A_54Q_55F_67L_, Q9UKT9]",3.66,2.38,1.15,1.07
"FKCEICGAQFTQKGNLLRHIKL [46F_47K_49E_50I_52G_53A_54Q_55F_67L_, Q9UKT9]",0.105,-2.17,-1.89,-0.0845
"FNCEICGAQFTQKGNLLRHIKL [46F_47N_49E_50I_52G_53A_54Q_55F_67L_, Q9UKT9]",2.88,1.44,0.527,0.564
"FVCEICGAQFTQKGNLLRHIKL [46F_47V_49E_50I_52G_53A_54Q_55F_67L_, Q9UKT9]",0.913,2.56,2.86,3.22
